# Assay results taken from PMC5540273 (PLoS ONE, 2017).
# Tested on: T1, GRK2
# T1 construct: gene ADRBK1
# Conditions: concentration: 1 μM, replicates: in singlicate; n = 1
# 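Note: KINOMEscan kinase panel screen.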
row,Compound,%Inh [%]
1,O=C(NCCNc1ccnc(Nc2ccc(F)cc2)n1)c1cc2ccccc2s1 [GSK1379874],0
2,Cc1nnc(-c2ccc3occ(-c4ccc(C(C)O)cc4)c3c2)o1 (stereo not shown),0
3,NS(=O)(=O)CCc1cccc(Nc2nccc(-c3c(-c4cccc(NC(=O)c5c(F)cccc5F)c4)nn4ccccc34)n2)c1 [GSK336735],0
4,NS(=O)(=O)c1cccc(-c2ccc3nccc(-c4cccc(S(N)(=O)=O)c4)c3c2)c1 [GW867253],0
5,Cc1nnc(-c2ccc(C)c(-c3ccc(C(=O)Nc4ccc(NS(C)(=O)=O)cc4)cc3)c2)o1 [GW702865],0
6,Cl.Nc1ncnc2occ(-c3ccc(NC(=O)Nc4cc(C(F)(F)F)ccc4F)cc3)c12 [SB-707548],0
7,O=C(NCCCN1CCOCC1)c1cccc(Nc2nccc(Nc3ccc(Oc4ccccc4)cc3)n2)c1 [GW663929],0
8,O=C(c1ccc(-c2cc(-c3c[nH]nc3-c3ccccn3)ccn2)cc1)N1CCOCC1 [GW812171],0
9,CN1c2ccc(NCc3ccc(F)cc3)cc2-c2c(cnn2C)S1(=O)=O,0
10,Cc1nnc(-c2ccc3ncc(-c4ccc(S(C)=O)cc4)n3c2)o1 (stereo not shown),43
11,COc1cc2ncn(-c3cc(OCc4sccc4Cl)c(C(N)=O)s3)c2cc1OC [GSK448459],0
12,[2H]C([2H])(c1cccc(C(F)(F)F)c1C)n1ccn2c(=O)nc(N3CCOCC3)cc12 [GSK2336394],0
13,Cl.Oc1cccc(Nc2ccnc3cc(-c4ccncc4)ccc23)c1 [GW494601],0
